From PubChem BioAssay (NCATS)
Records with an inconclusive call do not appear. Entries that show only a call come without a potency. The source made the active and inactive calls. The call rests on the fitted dose curve; in most records, active means well fitted inhibition curve with a large enough effect in the signal ratio, with a control signal flat (not every such curve was filed as active); inconclusive means small, poorly fitted or top-dose-only effect, or effect the other way, or a change in a side signal; inactive means flat fitted curve, though single readings scatter; the % refers to the signal ratio.
Potency means the concentration at half of the fitted maximal effect.

Test: qHTS Assay for Identification of Small Molecule Antagonists for NFkB Signaling Pathway (AID 895)
Conditions: NFkB beta-lactamase reporter cells, FRET ratio 460/530, stimulated with 10 pM TNF alpha; series mostly up to 38.3 µM
Experimental: NIH Molecular Libraries Screening Centers Network [MLSCN]
NIH Chemical Genomics Center [NCGC]
The TNF alpha/NFkB signaling pathway was assayed in NFkB-bla cells (Invitrogen), a ME-180 cervical carcinoma line containing a stably integrated beta-lactamase reporter gene controlled by a NFkB response element. […] The assay was screened at the EC50 of TNF alpha activation to identify inhibitors of TNF alpha/NFkB signaling.
NCGC Assay Protocol Summary:
Cells were trypsinized, washed in assay medium (AM, OPTI MEM with 0.5% fetal bovine serum, 0.1 mM nonessential amino acids, 1 mM sodium pyruvate, 10mM HEPES pH 7.3, 100U/ml penicillin, and 100 ug/ml streptomycin) and plated at 1000 cells/5 uL/well into black clear-bottom 1536 well plates. After an overnight incubation at 37 C and 5% CO2, 23 nL of compound were delivered by a pin tool, 1 uL of TNF alpha (10 pM final concentration in AM) was added and plates were incubated at 37 C for 5 hrs. One uL of LiveBLAzerTM detector mix (Invitrogen) was added, the plates incubated at room temperature for 2 hrs, and fluorescence intensity at 460 and 530 nm emission was measured at 405 nm excitation by an Envision (Perkin Elmer).
In the case of `COC(=O)c1c(-c2cc(OC)c(OC)c(OC)c2)c2ccc(OCc3ccccn3)cc2c(=O)n1-c1ccc(N)cc1`, the Potency is reported as 3160 nM (active). For `CC(C)CN(C)c1nc(N)c(C(=O)N=C(N)N)nc1Cl`, the Potency was “inactive”. With `Oc1ccc(/C=C\c2cc(O)cc(O)c2)cc1` the Potency was “inactive”. For `NCCC(=O)NCCc1cnc[nH]1`, the Potency was “inactive”. In the case of `CC(=O)NCCc1ccc(O)c(O)c1`, the Potency is reported as “inactive”. For `N=C1Sc2ccccc2C2=NCCCN12`, the Potency was 2000 nM (active). In the case of `CCn1c(=O)c2[nH]c(-c3ccccc3)nc2n(CC)c1=O`, the Potency is reported as “inactive”. For `N=C(N)SCCc1cccc(CCSC(=N)N)c1`, the Potency was “inactive”. With `O=C(Cc1ccc(Cl)c(Cl)c1)OCCN1CCCC1` the Potency was “inactive”. With `NC(=NCCC[C@H](N)C(=O)O)NO` the Potency was 398 nM (active).
